Bioassay records deposited in PubChem by several laboratories.
A selection: hits, their analogues and other compounds. The true share with any hit is near 4.6%.
ABHD5-PLIN5 inh – inhibitors of human ABHD5-perilipin-5 interaction; Q00G26+Q8WTS1; Split G. princeps luciferase complementation, luminescence, 4 h; inhibition, % at 4 µM; actives 0.78% (n = 360,000); AID 602281;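 active = inhibition above the mean inhibition across every tested compound plus 3 SD, cut at about 22% in these data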;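 note: 0% = DMSO only wells and the 100% control is not disclosed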
Peg3 prom inh – Peg3 promoter activity inhibition; HeLa PEG-Prom luciferase reporter, luminescence, overnight; inhibition, % at 20 µM; actives 1.7% (n = 360,000);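 active = inhibition of at least 50% at 20 µM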
CF NFkB inh – blocks PAF-induced NF-kB reporter in cystic fibrosis cells | actives 0.86% (n = 360,000) | inhibition, % at 5 µM | AID 588850 | KKLEB NF-kB-GFP reporter, GFP fluorescence overnight;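 active = at least 50% inhibition at 5 µM, scaled per plate between neutral and stimulator controls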;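 note: PAF is a Pseudomonas aeruginosa culture filtrate used as stimulus; plate controls were PAF-stimulated DMSO wells for no effect and unstimulated DMSO wells for full effect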
HIF-2a inh – inhibitors of HIF-2a; 786-0 RCC cells HIF-2a reporter, luciferase luminescence, overnight; AID 624352; inhibition, % at 18.8 µM; actives 0.72% (n = 360,000);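 active = inhibition of the luminescence signal of 40% or more relative to plate controls, in a single-dose primary screen at 18.75 µM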
Mdm2-MdmX inh – inhibitors of human Mdm2/MdmX interaction; actives 3% (n = 330,000); SaOS-2 split-luciferase Mdm2/MdmX complementation, luminescence; inhibition, % at 8 µM;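 active = inhibition of at least 50% at 8 µM in the primary screen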
Target sequence (O15151 whole entry, looked up): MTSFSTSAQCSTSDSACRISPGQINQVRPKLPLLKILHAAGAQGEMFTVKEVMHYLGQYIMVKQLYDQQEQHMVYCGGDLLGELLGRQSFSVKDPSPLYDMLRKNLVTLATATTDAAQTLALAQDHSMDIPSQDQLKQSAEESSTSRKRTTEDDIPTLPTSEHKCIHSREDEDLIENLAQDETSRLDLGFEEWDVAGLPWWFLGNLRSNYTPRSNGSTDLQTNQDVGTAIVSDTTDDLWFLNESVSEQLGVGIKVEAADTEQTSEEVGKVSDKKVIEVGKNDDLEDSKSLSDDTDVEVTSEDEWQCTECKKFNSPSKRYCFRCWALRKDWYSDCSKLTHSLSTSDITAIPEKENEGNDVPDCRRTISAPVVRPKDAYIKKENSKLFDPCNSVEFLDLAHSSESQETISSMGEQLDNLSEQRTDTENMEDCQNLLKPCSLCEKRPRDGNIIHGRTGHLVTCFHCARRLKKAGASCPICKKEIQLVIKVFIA
Target sequence (Q00987 whole entry, looked up): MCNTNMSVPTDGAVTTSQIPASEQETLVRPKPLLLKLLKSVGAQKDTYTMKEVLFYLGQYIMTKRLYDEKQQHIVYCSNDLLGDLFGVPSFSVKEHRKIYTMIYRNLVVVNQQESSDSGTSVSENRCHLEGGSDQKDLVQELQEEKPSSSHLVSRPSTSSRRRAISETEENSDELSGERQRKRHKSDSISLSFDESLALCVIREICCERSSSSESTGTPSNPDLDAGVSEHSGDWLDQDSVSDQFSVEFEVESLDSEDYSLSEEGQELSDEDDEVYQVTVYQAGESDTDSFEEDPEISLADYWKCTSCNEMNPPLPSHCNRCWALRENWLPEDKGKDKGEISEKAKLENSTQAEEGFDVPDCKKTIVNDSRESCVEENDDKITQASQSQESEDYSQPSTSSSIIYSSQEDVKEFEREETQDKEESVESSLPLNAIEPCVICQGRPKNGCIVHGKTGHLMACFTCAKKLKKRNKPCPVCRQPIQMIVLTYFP
KKLEB tox – CF airway cell cytotoxicity counter-screen; KKLEB CF airway cells viability, ATPlite luminescence, overnight; active compounds read low; cells stimulated with P. aeruginosa culture filtrate; activity change (cytotoxicity), % at 5 µM; actives 0.36% (n = 360,000); AID 602141;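 active = corrected activity change at or below -50% at 5 µM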
Mdm2-MdmX conf – human Mdm2/MdmX binding inhibition, confirmed. shares compounds with Mdm2-MdmX inh. luminescent assay. inhibition, % at 8 µM. actives 55% (n = 10,000). AID 489028; in the data active = inhibition above about 40%
FLuc counter – full-length luciferase inhibition in Mdm2/MdmX counter-screen. shares compounds with Mdm2-MdmX inh. SaOS-2 full-length luciferase counterscreen, luminescence. inhibition, % at 8 µM. actives 77% (n = 6,200). AID 504607;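 active = mean inhibition at 8 µM reaching about 37%, which flags the compound as non-specific, limit read from the data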;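 note: p53-null SaOS-2 cells with luciferase driven by a doxycycline-inducible promoter; compound on cells about two nights before reading with doxycycline added after day one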
* marks the source's active call; other numbers are inactive results; x = not tested or not shown.

SMILES | ABHD5-PLIN5 inh | Peg3 prom inh | CF NFkB inh | HIF-2a inh | Mdm2-MdmX inh | KKLEB tox | Mdm2-MdmX conf | FLuc counter
CCOC(=O)C1CCN(C(=O)c2ccc3c(c2)NC(=O)/C(=C\c2cccc(C)c2)S3)CC1 | 8 | -1 | -1 | -26 | 5 | 16 | x | x
O=C(O)CCC(=O)Nc1ccc2c(c1)Cc1cc(NC(=O)CCC(=O)O)ccc1-2 | -2 | -4 | 1 | 8 | 11 | -14 | x | x
Cc1oc(-c2ccc3c(c2)OCCO3)cc1C(=O)NC(CCC(=O)O)C(=O)O (configuration not stated) | 9 | -30 | -7 | -97 | -5 | -1 | x | x
Nn1c(SCC(=O)Nc2ccccc2Oc2ccccc2)nnc1C1CC1 | 2 | 13 | 0 | 16 | -4 | 11 | x | x
OC(CNCC1CCCO1)Cn1c2ccccc2c2ccccc21 (configuration not stated) | 7 | -4 | 15 | 2 | 32 | -9 | x | x
CC(C)(C)c1ccc(OCc2ccc(C(=O)Nc3cccnc3)o2)cc1 | -12 | -162 | 9 | -215 | -8 | -29 | x | x
Cc1cc(=O)n2[nH]c(SCc3c(F)cccc3Cl)nc2n1 | -8 | 2 | 7 | 5 | -4 | 16 | x | x
COc1ccc2nc(C)cc(Sc3nc4ccccc4s3)c2c1 | 19 | 67* | 64* | 33 | 78* | -44 | 19 | x
N#CCC(=O)N/N=C\c1cc(Br)ccc1OC/C=C/c1ccccc1 | -2 | -312 | 12 | -273 | -10 | -18 | x | x
C=CCNC(=O)c1c(O)c2cccc3c2n(c1=O)CCC3 | -1 | 21 | -32 | -16 | 66* | 23 | 56* | 53*
COc1cccc(NC(=O)CSc2nc3ccccc3c(=O)n2CCCC(=O)NCC2CCCO2)c1 (configuration not stated) | 16 | 10 | -29 | 7 | 11 | 0 | x | x
Cc1cccc2sc(N(CCN(C)C)C(=O)C3CCN(S(=O)(=O)c4cccs4)CC3)nc12 | 13 | -34 | 16 | -6 | 21 | -14 | x | x
CCC(=O)Nc1c(C#N)c2nc3ccccc3nc2n1C1CCCCC1 | -5 | 15 | 5 | 8 | -5 | -3 | x | x
Cc1ccc(Sc2nnc(Cc3ccccc3)c3ccccc23)cc1 | 1 | 21 | 10 | 6 | 53* | -14 | 24 | x
COc1cccc(Oc2nnnn2-c2ccccc2)c1 | -1 | -205 | -2 | -166 | -26 | 0 | x | x
Cc1cccc(CS(=O)(=O)Cc2ccc(C(=O)NC(C)c3ccccc3)o2)c1 (configuration not stated) | -5 | 19 | 3 | 2 | 1 | 4 | x | x
CCOC(=O)/C(C#N)=C/c1cc(C)n(-c2ccccc2)c1C | -5 | -229 | 2 | -80 | 52* | 2 | 66* | 170*
COc1ccc(-n2c(SCCC#N)nnc2-c2cc(Cl)ccc2OC)cc1Cl | 0 | 30 | 7 | -8 | 54* | -4 | 64* | 51*
NC(=O)[C@@H]1CC2(CC(c3cccc(NC(=O)CC(c4ccccc4)c4ccccc4)c3)=NO2)CN1C(=O)c1ccc(Cl)cc1 (some centres not stated) | 0 | 23 | 13 | 0 | 52* | 7 | 33 | x
CCOC(=O)C(=NO)C1=CSC2=NNC(C)(C)N12 | -6 | 12 | 12 | 20 | x | 7 | x | x
Cc1cccc(OCCCN2C(=O)C(=O)c3cc(C)ccc32)c1 | 9 | 11 | 13 | -16 | 59* | 5 | 69* | 65*
O=C1CCCC/C1=C/Nc1cccc(C(F)(F)F)c1 | -3 | -52 | -3 | -59 | 15 | 20 | x | x
COc1ccc(N(Cc2cc3ccccc3[nH]c2=O)S(=O)(=O)c2ccc(OC)cc2)cc1 | -2 | 17 | 6 | -19 | 35 | -10 | x | x
C[C@@H]1O[C@H](C2CCCCC2)Cc2[nH][nH]c(=O)c21 | 17 | x | x | 7 | x | x | x | x
Cc1ccc(N=Nc2c(N)nn3c(N)c(C#N)c(C)nc23)cc1 | -5 | 16 | 24 | -46 | 61* | -4 | 59* | 48*
SMILES | ABHD5-PLIN5 inh | Peg3 prom inh | CF NFkB inh | HIF-2a inh | Mdm2-MdmX inh | KKLEB tox | Mdm2-MdmX conf | FLuc counter
Cc1ccc(-c2nnc(NCc3nc4ccccc4[nH]3)c3ccccc23)cc1S(=O)(=O)N(C)C | 9 | 16 | 4 | 8 | 12 | -24 | x | x
CCOc1ccc(-c2cc(C(=O)NCCCn3ccnc3)c3cc(Br)ccc3n2)cc1 | 12 | 106* | -167 | 7 | 100* | -45 | 23 | x
CCOc1ccc(/C=C/c2[nH]c(=O)[nH]c(=O)c2[N+](=O)[O-])cc1 | 3 | 3 | 14 | 0 | -8 | -6 | x | x
O=C(c1cc(-c2ccncc2)nc2ccc(Cl)cc12)N1CCN(C(=O)C2CCCO2)CC1 (configuration not stated) | 2 | 21 | -2 | 13 | 2 | 0 | x | x
O=C1C2C3C=CC(C3=C(c3ccccc3)c3ccccc3)C2C(=O)N1Cc1ccccc1 (configuration not stated) | 3 | 38 | 4 | 21 | 79* | -6 | -3 | x
O=C(Nc1cccn2nc(COCCO)nc12)C(c1ccccc1)c1ccccc1 | 0 | 19 | -29 | 3 | x | -2 | x | x
N#CC1=C2SCC(O)(c3ccccc3)N2C(=O)CC1c1ccccc1 (configuration not stated) | -2 | 6 | -15 | -10 | 76* | -19 | 74* | 58*
CSc1c(CC(=O)NCCCO)n(Cc2ccccc2)c2ccccc12 | 6 | 3 | 14 | 9 | 8 | -1 | x | x
CCOc1ccc(NC(=NCc2ccc3c(c2)OCO3)SC2CC(=O)N(c3ccc(C(=O)O)cc3)C2=O)cc1 (configuration not stated) | -4 | -12 | -23 | 24 | 13 | 34 | x | x
CC(C)C(=O)NC(Nc1cc(C(F)(F)F)ccc1Cl)C(Cl)(Cl)Cl (configuration not stated) | -11 | 15 | 6 | 6 | 29 | -4 | x | x
O=C(/C=C/c1ccco1)NC(=S)Nc1nc(-c2ccc(Cl)cc2)cs1 | 7 | -25 | 19 | -127 | 61* | -18 | 54* | 67*
CCOc1ccc(NS(=O)(=O)c2ccc(C(=O)N3CCC3)cc2)cc1 | -4 | 13 | -5 | -1 | 11 | 18 | x | x
CCOC(=O)C1=C(c2ccccc2)NC(=O)NC1c1ccc(O)c(Cl)c1 (configuration not stated) | -3 | 28 | -7 | 25 | 94* | 20 | 56* | 30
O=C1CCCc2c1cc(C(=O)Nc1ccc(Br)cn1)c(=O)n2-c1ccccc1 | -17 | -1 | -13 | 10 | 57* | 8 | 30 | x
CC(C)c1ccc(-c2csc3ncnc(N4CCN(C)CC4)c23)cc1 | 8 | 1 | 48 | 18 | 58* | -8 | 57* | 39*
